Results taken from PubChem BioAssay (NCI).
About 83,000 compounds went through this panel and 20% of them were active in at least one assay; those are over-represented in the sample as a whole.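 Note: values are percent growth. 100 is the growth of untreated cells, values between 100 and 0 indicate rising inhibition; between -100 and 0 indicates cell death.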 Values without a mark were called inactive. Rule for the calls: active = growth percent below 10; inactive = the rest.

system: T-47D breast; test: NCI-60 one-dose screen, 48 h (100 = growth as untreated, 0 = no growth, -100 = all killed); details: 10 µM unless noted

With C=C1C(=O)O[C@H]2[C@H]1CC/C(COC(=O)/C=C\C(=O)O)=C\CC[C@@]1(C)O[C@@H]21 as the molecule, how does the growth read?
Its growth is 100%.

How did the growth turn out when CCCCC1CCc2cccc3c(SCC(=O)N(C)c4ccc(Cl)cc4)cc[n+]1c23 (stereo not drawn) was run?
The growth was 104%.

How did the growth turn out when O=C(c1nc2ccccc2[nH]1)C1C(c2cccc([N+](=O)[O-])c2)C2CC3CCCCC3N2[C@@]12C(=O)Nc1cc(Cl)ccc12 (stereo partly drawn) was run?
Its growth is 38.4%.

Which growth does the source give for O=C1/C(=C/c2ccc(O)cc2)COc2ccc(O)cc21 here?
Its growth is 103%.

For O=C1/C(=C/c2ccc(O)cc2)COc2ccc(O)c(O)c21, which growth is on record?
The growth was 11.8%.

With COc1cc2nc(NC3CCCC3)nc(NC3CCN(C(C)C)CC3)c2cc1OC as the molecule, how does the growth read?
Its growth is 17.4%.

Which growth does the source give for Cc1ccccc1CNC(=O)C1CN(c2ccc(Cl)cc2)N(c2ccc(Cl)cc2)C1=O (stereo not drawn) here?
The growth was 71.6%.

With COc1cc(C2CC(c3ccc(Nc4nc(NCCO)nc(N5CCOCC5)n4)cc3)=NN2c2cc(Cl)cc(Cl)c2)cc(OC)c1OC (stereo not drawn) as the molecule, how does the growth read?
Its growth is 41.4%.

With O=C(c1nc2ccccc2[nH]1)C1C(c2ccc([N+](=O)[O-])cc2)C2CC3CCCCC3N2[C@@]12C(=O)Nc1cc(Cl)ccc12 (stereo partly drawn) as the molecule, how does the growth read?
The growth was 28.8%.

Which growth does the source give for O=C(Cn1cc(COc2ncnc3c2cnn3-c2ccccc2)nn1)Nc1cccc2ccccc12 here?
The growth was 87.1%.

For CN1C(=O)N(C)C2Nn3c(s/c(=C\c4ccc(Cl)cc4Cl)c3=O)=NC21 (stereo not drawn), which growth is on record?
The growth was 69.7%.

Which growth does the source give for O=Cc1cc2ccccc2nc1Nc1nccs1 here?
The growth was 77.5%.

Which growth does the source give for O=C1/C(=C/c2cccc(O)c2)COc2ccc(O)cc21 here?
Its growth is 86.8%.
